Source: PubChem (National Center for Advancing Translational Sciences (NCATS))
HCMV antiviral = inhibitors of human cytomegalovirus. HFF cells, HCMV-luciferase reporter, 72 h; stronger effect = lower value. activity change, negative = inhibition, % at 57.5 µM. 410,000 compounds, 4.5% hits. AID 1259415; in the data active = activity change below about -60%; inconclusive = no clear call, values can overlap the other calls; inactive = above about -39%
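Compounds were evaluated in HFFs infected with an HCMV luciferase reporter virus (MOI 1 PFU/cell). Luciferase in lysates collected 72 h post infection served as the replication measure.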
Pf growth 96h = inhibits malaria parasite growth, 96 h. P. falciparum luciferase reporter growth, 96 h. Potency, µM (top dose mostly 28.7 µM), hits mostly inhibitors. 320,000 compounds, 6.9% hits. AID 504834
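Two-generation exposure (96 h) targets delayed-death phenotype. Reporter parasites carrying integrated firefly luciferase, in red cells at 2% hematocrit and 0.05% parasitemia final, kept at 37 C, 5% CO2; luminescence loss indicates inhibition.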
Pf growth 48h = P. falciparum growth inhibition at 48 hours (one generation); P. falciparum luciferase growth in erythrocytes, 48 h; Potency, µM (doses to about 28.7 µM), hits mostly inhibitors; 310,000 compounds, 5.9% hits; AID 504832
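Here the parasites carry a stable luciferase gene and grow inside erythrocytes in Albumax-based RPMI medium with compound for one erythrocytic cycle. Activity is scored as loss of luminescent signal.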
LASV entry inh = inhibitors of Lassa virus binding or cell entry | Lassa virus pseudotype entry inhibition, cell reporter | Potency, µM (highest dose often 37.9 µM), hits mostly inhibitors | 300,000 compounds, 1.2% hits; calls by dose curve; tested in HEK293 cells; also: nearly all actives have a fitted effect of over 50% in size
MARV entry inh = Marburg virus entry inhibition. Marburg virus pseudotyped entry inhibition, cell reporter. Potency, µM (doses to about 37.8 µM), most hits filed as inhibitors. 300,000 compounds, 1.8% hits; calls by dose curve; tested in HEK293 cells
HCV inh = inhibitors of hepatitis C virus infection. Potency, µM (top dose mostly 41.8 µM), actives largely listed as inhibitors. 340,000 compounds, 3.4% hits. Huh7.5.1 HCVcc-Cre infection, luciferase reporter, 44 h
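Reporter virus HCVcc-Cre (~0.5 moi) infects cells exposed to compound; seeding density 1,000 cells/well with 4 h settling beforehand. Luminescence, 15 sec read, taken 44 h post-infection following a 15 min RT substrate incubation.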
Numbers stand for hits. An excerpt weighted towards active compounds, which were near 14% of everything screened. Unless noted, calls follow the shape of the dose curve; as a rule, active = well fitted inhibition curve with a large enough effect; inconclusive = small, poorly fitted or top-dose-only effect, or another doubt; inactive = no such curve, though single readings can be large or run the other way.

For Cc1ccc(NS(=O)(=O)c2ccc3c(c2)CCC(=O)N3)cc1C the results were HCMV antiviral inactive, Pf growth 96h inactive, Pf growth 48h inactive, LASV entry inh inactive, MARV entry inh inactive and HCV inh inconclusive.
`COc1ccccc1N1CCN(C(=O)c2cc(S(=O)(=O)N3CCC(C)CC3)cn2C)CC1` gave HCMV antiviral inactive and LASV entry inh inactive.
Cc1oc(-c2cccc(Cl)c2)nc1CN1CCC(C(=O)NCCCN2CCN(c3ccccc3F)CC2)CC1 was read as HCMV antiviral inactive, LASV entry inh inactive and MARV entry inh inactive.
O=C(c1ccco1)N1CCN(Cc2c(Cl)cccc2Cl)CC1 was read as HCMV antiviral inactive, Pf growth 96h 2.6µM, Pf growth 48h inactive and HCV inh inactive.
Cc1cc(Nc2ccc(F)cc2)nc(-n2nc(C)cc2C)n1 was read as HCMV antiviral -83 and LASV entry inh inactive.
COC(=O)[C@@]1(C(C)C)N=C(c2cc(OC)c(OC)c(OC)c2)[C@]2(O1)C(=O)N(C)c1ccc(Br)cc12 was read as HCMV antiviral inactive.
Screening CCCCCn1c(CN2CCN(c3ccc(OC)cc3)CC2)nc2c1c(=O)[nH]c(=O)n2C returned HCMV antiviral inactive, LASV entry inh inconclusive and MARV entry inh inactive.
Screening Clc1ccc(C(c2nnnn2CCc2ccccc2)N2CCSCC2)cc1 (stereo not drawn) returned HCMV antiviral inactive, Pf growth 96h inactive, Pf growth 48h inconclusive, LASV entry inh inactive, MARV entry inh inconclusive and HCV inh inconclusive.
For COc1ccc(NC(=O)N2CCCC(c3nc(-c4ccc(OC)cc4)no3)C2)cc1 (stereo not drawn) the results were HCMV antiviral inconclusive, Pf growth 96h inactive, Pf growth 48h inactive, LASV entry inh inconclusive, MARV entry inh inconclusive and HCV inh 22.4µM.
O=C(O)CSc1ncnc2sc3c(c12)CCCC3 was read as HCMV antiviral inactive, Pf growth 96h inactive, Pf growth 48h inactive, LASV entry inh inactive, MARV entry inh inactive and HCV inh inactive.
CCOc1ccc(-n2c(SC)nc3c(c2=O)SCC3)cc1 was read as HCMV antiviral inactive, Pf growth 96h inconclusive, Pf growth 48h inactive, LASV entry inh inactive, MARV entry inh inconclusive and HCV inh inactive.
`[O-]/C(=C(\C(=S)Nc1ccc(SC(F)F)cc1)[n+]1ccccc1)c1ccc(Cl)cc1Cl` gave HCMV antiviral -63, Pf growth 96h inconclusive, Pf growth 48h inactive, LASV entry inh inconclusive, MARV entry inh inconclusive and HCV inh 13µM.
`Cc1cc(Cl)c(S(=O)(=O)N2CCCCCC2)cc1OCC(=O)NC1CCCCC1` gave HCMV antiviral inconclusive, Pf growth 96h 0.059µM, LASV entry inh inactive, MARV entry inh inactive and HCV inh inactive.
Screening Cc1nc2ccccc2c(=O)n1/N=C/c1cn[nH]c1-c1ccccc1 returned HCMV antiviral inactive, Pf growth 96h inconclusive, Pf growth 48h inactive, LASV entry inh inconclusive, MARV entry inh inactive and HCV inh inconclusive.
Screening CCCc1cc(C(=O)N(C)CC(=O)Nc2ccc(OCC)c(OCC)c2)sc1C returned HCMV antiviral inactive, Pf growth 96h inconclusive, Pf growth 48h inconclusive, LASV entry inh inactive, MARV entry inh inconclusive and HCV inh inconclusive.
`O=C(CN1C(=O)c2ccccc2S1(=O)=O)N1CCCCC1` gave HCMV antiviral inactive, Pf growth 96h inactive, Pf growth 48h inactive, LASV entry inh inactive, MARV entry inh inconclusive and HCV inh inactive.
`COc1ccc(N2C(=O)CSC(c3ccccc3)C2=O)cc1` (stereo not drawn) gave HCMV antiviral -105, Pf growth 96h inactive, Pf growth 48h inactive, LASV entry inh inactive, MARV entry inh inactive and HCV inh inactive.
Screening COc1ccccc1Nc1nc(-c2sc(NC(=O)c3ccc([N+](=O)[O-])cc3)nc2C)cs1 returned Pf growth 96h inconclusive, Pf growth 48h inconclusive and MARV entry inh inactive.
`COc1ccc(-c2nc(CSCC(=O)NC3CCN(Cc4ccccc4)CC3)c(C)o2)cc1OC` gave HCMV antiviral inactive, Pf growth 96h 10.4µM, Pf growth 48h inconclusive and HCV inh inactive.
O=C(Cn1cnc2onc(-c3ccc(F)cc3)c2c1=O)Nc1cccc(C(F)(F)F)c1 was read as HCMV antiviral inactive and LASV entry inh inactive.
O=C(NNc1nc2ccccc2s1)c1ccc(F)cc1 was read as HCMV antiviral inactive, Pf growth 96h inconclusive, Pf growth 48h 13µM, LASV entry inh inactive, MARV entry inh inconclusive and HCV inh inactive.
COC(=O)Cn1c(=NC(=O)c2nc3ccccc3s2)sc2cc(S(N)(=O)=O)ccc21 was read as HCMV antiviral -88.6, Pf growth 96h inactive, Pf growth 48h inactive, LASV entry inh inactive, MARV entry inh inactive and HCV inh inconclusive.
For CCOC(=O)c1c(NC(=O)CSc2nnc3c(n2)[nH]c2ccccc23)sc2c1CCN(C)C2 the results were HCMV antiviral inactive, LASV entry inh inactive, MARV entry inh inconclusive and HCV inh 7.1µM.
COc1cc(-c2nnc(SCC3(c4ccccc4)OCCO3)o2)cc(OC)c1OC was read as HCMV antiviral inactive, Pf growth 96h 5.2µM, Pf growth 48h 13µM, LASV entry inh inconclusive, MARV entry inh inactive and HCV inh inconclusive.
`O=C(NNc1nc2c(F)cc(F)cc2s1)c1ccccc1` gave HCMV antiviral -70, Pf growth 96h inactive, Pf growth 48h inactive, LASV entry inh inactive, MARV entry inh inconclusive and HCV inh inactive.
For CC1(C)C(=O)Nc2ccccc2N1C(=O)COc1cc(Cl)ccc1Cl the results were HCMV antiviral inactive, Pf growth 96h inconclusive, Pf growth 48h 11.7µM and HCV inh inactive.
For CN(CCOc1ccc(-c2ccn(S(=O)(=O)c3cccc4ccccc34)n2)cc1)c1ccccn1 the results were HCMV antiviral inactive, Pf growth 96h 9.3µM, Pf growth 48h 10µM, LASV entry inh inactive, MARV entry inh inconclusive and HCV inh inconclusive.
Cc1ccc(S(=O)(=O)n2c(N)nc3ccccc32)cc1 was read as HCMV antiviral inactive, Pf growth 96h inactive, Pf growth 48h inactive, LASV entry inh inactive, MARV entry inh inactive and HCV inh inconclusive.
CC(=O)c1cccc(N=c2scc(-c3ccc(S(=O)(=O)N4CCOCC4)cc3)n2CCO)c1 was read as HCMV antiviral -98, Pf growth 96h 4.7µM, Pf growth 48h 5.2µM, LASV entry inh inconclusive, MARV entry inh inconclusive and HCV inh 1µM.
`C=CCn1c(-c2ccccc2[N+](=O)[O-])n[nH]c1=S` gave HCMV antiviral inactive, Pf growth 96h inconclusive, Pf growth 48h inactive, LASV entry inh inactive, MARV entry inh inactive and HCV inh inactive.
CCc1nc2c(cnn2-c2ccc(Cl)cc2)c(=O)n1-c1ccc(OC)c(Cl)c1 was read as HCMV antiviral inactive, LASV entry inh inactive and MARV entry inh inactive.
N#C/C(=C\c1cccnc1)c1ccc([N+](=O)[O-])cc1 was read as HCMV antiviral inactive, Pf growth 96h 2.62µM, Pf growth 48h inactive, LASV entry inh inconclusive, MARV entry inh inactive and HCV inh inactive.
`Cc1ccc(CN2CCN(Cc3cnn(-c4ccc(Cl)cc4)c3)CC2CCO)o1` (stereo not drawn) gave HCMV antiviral inactive, Pf growth 96h inconclusive, Pf growth 48h inactive, LASV entry inh inactive, MARV entry inh inconclusive and HCV inh inconclusive.
